{"source": "paper PMC12864922", "about": "“TDP-43 directly inhibits mRNA accumulation in neurites through modulation of mRNA stability”", "binders": {"B1": {"name": "ENSMUSG00000042529.290|Kcnj12 (ssRNA)", "RNA": "GGGAGUUCUACAGUCCGACGAUCGCUUCGAUAUCCGCAUGCUAGGCACCUGUCAUUCUUUCUGAGUAGGUGGGCCUGUAUCCAGAGCAGGGUCUAGGGGCUCCUGCUCCCGGCUCAUCUCAGUGGCCUGAAGCAUUCAAAACUCUAGCCAGCCCCAUCCUCCUCCCUGCCAGAAUGGUCCAGUCCCUGGGCCCUGCUGGAGAGCAGCUCAAACUGCCUUUCAUCUCUGCCAAAGGCAGGCAGAUGCUGUAUUUUCAAAUUCUCCUGCCCUCUUUUCCCCUUUUUCCCUGUAUUUAUUUAUUGCCUCUUGCGGUCGCACUAGUGUGGAAUUCUCGGGUGUCAAGG"}, "B2": {"name": "ENSMUSG00000042529.422|Kcnj12 (ssRNA)", "RNA": "GGGAGUUCUACAGUCCGACGAUCGCUUCGAUAUCCGCAUGCUAACAUGUGUGAGGGUGUGGAGGUCCCAGGGUGUGUGUAUGUGAAUGUCAGUGGCUUGGGUGCUGUGUGGAGAGAGAGAGAGAGAGAGAGAGAGAGAGAGAGAGAGAGAGAGAGAGAGAGCUGCACAGGAUGAAGCAGCUGCCCUGAGCCCAUCUGGUGCUGUGCACCUGGUCCUUGUCCAGCCGAGGGCCUGGGGGCAGAAGAACACACCAUAGGGAGGCCCUUGUAUGGGUGUCUGCCCUAUGUGAGGUCAUAGAAUGUUCUCUUGCGGUCGCACUAGUGUGGAAUUCUCGGGUGUCAAGG"}, "B3": {"name": "ENSMUSG00000042529.423|Kcnj12 (ssRNA)", "RNA": "GGGAGUUCUACAGUCCGACGAUCGCUUCGAUAUCCGCAUGCUAGUGAGGGUGUGGAGGUCCCAGGGUGUGUGUAUGUGAAUGUCAGUGGCUUGGGUGCUGUGUGGAGAGAGAGAGAGAGAGAGAGAGAGAGAGAGAGAGAGAGAGAGAGAGAGAGCUGCACAGGAUGAAGCAGCUGCCCUGAGCCCAUCUGGUGCUGUGCACCUGGUCCUUGUCCAGCCGAGGGCCUGGGGGCAGAAGAACACACCAUAGGGAGGCCCUUGUAUGGGUGUCUGCCCUAUGUGAGGUCAUAGAAUGUUAAAUCUCUCUUGCGGUCGCACUAGUGUGGAAUUCUCGGGUGUCAAGG"}, "B4": {"name": "ENSMUSG00000042529.419|Kcnj12 (ssRNA)", "RNA": "GGGAGUUCUACAGUCCGACGAUCGCUUCGAUAUCCGCAUGCUAGUGUGUGUGUGUGUGUGAACAUGUGUGAGGGUGUGGAGGUCCCAGGGUGUGUGUAUGUGAAUGUCAGUGGCUUGGGUGCUGUGUGGAGAGAGAGAGAGAGAGAGAGAGAGAGAGAGAGAGAGAGAGAGAGAGAGAGCUGCACAGGAUGAAGCAGCUGCCCUGAGCCCAUCUGGUGCUGUGCACCUGGUCCUUGUCCAGCCGAGGGCCUGGGGGCAGAAGAACACACCAUAGGGAGGCCCUUGUAUGGGUGUCUGCCCUAUCUCUUGCGGUCGCACUAGUGUGGAAUUCUCGGGUGUCAAGG"}, "B5": {"name": "ENSMUSG00000042529.418|Kcnj12 (ssRNA)", "RNA": "GGGAGUUCUACAGUCCGACGAUCGCUUCGAUAUCCGCAUGCUAGUGUGUGUGUGUGUGUGUGUGUGAACAUGUGUGAGGGUGUGGAGGUCCCAGGGUGUGUGUAUGUGAAUGUCAGUGGCUUGGGUGCUGUGUGGAGAGAGAGAGAGAGAGAGAGAGAGAGAGAGAGAGAGAGAGAGAGAGAGAGCUGCACAGGAUGAAGCAGCUGCCCUGAGCCCAUCUGGUGCUGUGCACCUGGUCCUUGUCCAGCCGAGGGCCUGGGGGCAGAAGAACACACCAUAGGGAGGCCCUUGUAUGGGUGUCUGCUCUUGCGGUCGCACUAGUGUGGAAUUCUCGGGUGUCAAGG"}, "B6": {"name": "ENSMUSG00000042529.421|Kcnj12 (ssRNA)", "RNA": "GGGAGUUCUACAGUCCGACGAUCGCUUCGAUAUCCGCAUGCUAGUGUGAACAUGUGUGAGGGUGUGGAGGUCCCAGGGUGUGUGUAUGUGAAUGUCAGUGGCUUGGGUGCUGUGUGGAGAGAGAGAGAGAGAGAGAGAGAGAGAGAGAGAGAGAGAGAGAGAGAGAGCUGCACAGGAUGAAGCAGCUGCCCUGAGCCCAUCUGGUGCUGUGCACCUGGUCCUUGUCCAGCCGAGGGCCUGGGGGCAGAAGAACACACCAUAGGGAGGCCCUUGUAUGGGUGUCUGCCCUAUGUGAGGUCAUAGCUCUUGCGGUCGCACUAGUGUGGAAUUCUCGGGUGUCAAGG"}, "B7": {"name": "ENSMUSG00000042529.424|Kcnj12 (ssRNA)", "RNA": "GGGAGUUCUACAGUCCGACGAUCGCUUCGAUAUCCGCAUGCUAGUGUGGAGGUCCCAGGGUGUGUGUAUGUGAAUGUCAGUGGCUUGGGUGCUGUGUGGAGAGAGAGAGAGAGAGAGAGAGAGAGAGAGAGAGAGAGAGAGAGAGAGAGCUGCACAGGAUGAAGCAGCUGCCCUGAGCCCAUCUGGUGCUGUGCACCUGGUCCUUGUCCAGCCGAGGGCCUGGGGGCAGAAGAACACACCAUAGGGAGGCCCUUGUAUGGGUGUCUGCCCUAUGUGAGGUCAUAGAAUGUUAAAUCUAUUUUACUCUUGCGGUCGCACUAGUGUGGAAUUCUCGGGUGUCAAGG"}, "B8": {"name": "ENSMUSG00000042529.420|Kcnj12 (ssRNA)", "RNA": "GGGAGUUCUACAGUCCGACGAUCGCUUCGAUAUCCGCAUGCUAGUGUGUGUGUGAACAUGUGUGAGGGUGUGGAGGUCCCAGGGUGUGUGUAUGUGAAUGUCAGUGGCUUGGGUGCUGUGUGGAGAGAGAGAGAGAGAGAGAGAGAGAGAGAGAGAGAGAGAGAGAGAGAGAGCUGCACAGGAUGAAGCAGCUGCCCUGAGCCCAUCUGGUGCUGUGCACCUGGUCCUUGUCCAGCCGAGGGCCUGGGGGCAGAAGAACACACCAUAGGGAGGCCCUUGUAUGGGUGUCUGCCCUAUGUGAGGCUCUUGCGGUCGCACUAGUGUGGAAUUCUCGGGUGUCAAGG"}, "B9": {"name": "ENSMUSG00000042529.416|Kcnj12 (ssRNA)", "RNA": "GGGAGUUCUACAGUCCGACGAUCGCUUCGAUAUCCGCAUGCUAGUGUGUGUGUGUGUGUGUGUGUGUGUGUGUGUGUGAACAUGUGUGAGGGUGUGGAGGUCCCAGGGUGUGUGUAUGUGAAUGUCAGUGGCUUGGGUGCUGUGUGGAGAGAGAGAGAGAGAGAGAGAGAGAGAGAGAGAGAGAGAGAGAGAGAGAGCUGCACAGGAUGAAGCAGCUGCCCUGAGCCCAUCUGGUGCUGUGCACCUGGUCCUUGUCCAGCCGAGGGCCUGGGGGCAGAAGAACACACCAUAGGGAGGCCCUUGCUCUUGCGGUCGCACUAGUGUGGAAUUCUCGGGUGUCAAGG"}, "B10": {"name": "ENSMUSG00000042529.417|Kcnj12 (ssRNA)", "RNA": "GGGAGUUCUACAGUCCGACGAUCGCUUCGAUAUCCGCAUGCUAGUGUGUGUGUGUGUGUGUGUGUGUGUGUGAACAUGUGUGAGGGUGUGGAGGUCCCAGGGUGUGUGUAUGUGAAUGUCAGUGGCUUGGGUGCUGUGUGGAGAGAGAGAGAGAGAGAGAGAGAGAGAGAGAGAGAGAGAGAGAGAGAGAGCUGCACAGGAUGAAGCAGCUGCCCUGAGCCCAUCUGGUGCUGUGCACCUGGUCCUUGUCCAGCCGAGGGCCUGGGGGCAGAAGAACACACCAUAGGGAGGCCCUUGUAUGGGCUCUUGCGGUCGCACUAGUGUGGAAUUCUCGGGUGUCAAGG"}, "B11": {"name": "ENSMUSG00000043670.158|Diras1 (ssRNA)", "RNA": "GGGAGUUCUACAGUCCGACGAUCGCUUCGAUAUCCGCAUGCUACUGCUGAGAUAGAGACCUUGGCACAGUGGCACCUCGACAGCCACCCCGACUGGGGGUUUGGGGUGCUGAGGGUGGGGUGCCCAGCUGAGAGUCUAUCAGCAAAGUCCCUGUGUGCGGUGAUAGGACUAGUGGCUGCUGCCCUAGGGCUCUGACAGAAUCUGAGCCUCUUUGCUGGUCAUGUGUACUCUGGAGACUGUCCCCCAUGUCUGCCCUGAGUUACGGAGCCCCUGUGGUAUCUGCGAGACUGUCCAGGAGACUUGCUCUUGCGGUCGCACUAGUGUGGAAUUCUCGGGUGUCAAGG"}, "B12": {"name": "ENSMUSG00000022095.20|Fam160b2|21:25;227:231 (ssRNA)", "RNA": "GGGAGUUCUACAGUCCGACGAUCGCUUCGAUAUCCGCAUGCUAGGUGGGGGAAGAUUCCUGCCACACAACUUCUGCCCACGGGCAGUCUCCUGCCUGGCCAUGCUGCCACUCUGUCCUCCAUGCCGGGGACUUCAGCUGCAGGACACCUCACCUGUUGACCCCACGAGCUGAGGUUUCAAGGAGGUGCUGGCUCCUAAGGCAGUGGUAUUCUUGGAGCCUUUUAGAGGAGCUAGAGGAUGGCCAGUGAGCGCCUAGAUGCUGCCCUGCAACACAUGCGUGACUAUCUCUGCUAUAUUGUGACCCUCUUGCGGUCGCACUAGUGUGGAAUUCUCGGGUGUCAAGG"}, "B13": {"name": "ENSMUSG00000035202.138|Lars2 (ssRNA)", "RNA": "GGGAGUUCUACAGUCCGACGAUCGCUUCGAUAUCCGCAUGCUAAUAAAGGAUUUUAAAUUUUUUUACAAGUGAGAACCUAGCAUGUCAAGGUCCUAGGUUCCAUCUCCAACACGAAAAAAGCAAGGCAACUCUACCAAAGAAACUAAUUACAUACUUGUAUUCCCAAUAUGUGAGAAGCUGAGGAAGGAGGAUCAUGAGUUUAAAGCCAUCCUUGGUUACAUGAGACUCUUGUCUCAAAGAACUACCAGGGAUCCUAAUGGACAACAAAGGUUGAAAACCAUUGAAUUAAUAAAUGUUGUGAACUCUUGCGGUCGCACUAGUGUGGAAUUCUCGGGUGUCAAGG"}}, "note": "Whole data set: some 9,900 sequences, median “r (bound/input frequency ratio)” near 0.7, cut for the highest 2% near 6.5. For the sample, the highest values were picked, then their nearest neighbours and some sequences at random.", "data": [{"target": "TDP-43 (Homo sapiens, UniProt Q13148 1-414)", "sequence (Q13148 whole entry)": "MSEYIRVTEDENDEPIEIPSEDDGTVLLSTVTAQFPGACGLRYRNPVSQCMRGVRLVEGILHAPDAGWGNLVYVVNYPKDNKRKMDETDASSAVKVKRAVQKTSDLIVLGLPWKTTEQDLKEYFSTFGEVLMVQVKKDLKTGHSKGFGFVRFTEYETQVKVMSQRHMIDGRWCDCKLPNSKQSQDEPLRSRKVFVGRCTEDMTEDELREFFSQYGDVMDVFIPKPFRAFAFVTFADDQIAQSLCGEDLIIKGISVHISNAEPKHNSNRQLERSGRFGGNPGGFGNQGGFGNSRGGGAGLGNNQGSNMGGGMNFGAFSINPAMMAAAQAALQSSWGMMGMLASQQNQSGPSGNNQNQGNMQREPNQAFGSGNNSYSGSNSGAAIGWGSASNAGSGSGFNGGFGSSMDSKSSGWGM", "assay": "RNA Bind-n-Seq with designed 260-mer pool; 25 mM Tris-HCl, 150 mM KCl, 3 mM MgCl2, BSA (printed 500 mg/mL), 20 units/mL SUPERase IN; pH not stated; 500 nM RNA pool, 1 h, 4 C; TDP-43 5, 50, 500 nM; high values mean tight binding", "details": "protein: recombinant; tags: SBP (GST cleaved off with PreScission; pGEX-GST-SBP)", "how_it_was_run": "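Recombinant SBP-tagged TDP-43 at 5, 50 or 500 nM was captured on streptavidin beads, then incubated 1 h at 4 °C with 500 nM of an in vitro-transcribed 260-nt 3′ UTR oligo pool in 25 mM Tris-HCl, 150 mM KCl, 3 mM MgCl2, BSA and SUPERase IN. Bound RNA was washed, eluted with biotin, reverse transcribed, PCR-amplified and sequenced. Binding is R, each oligo's mapped-read-normalized abundance in the bound sample divided by its abundance in input. Duplicates used two independent protein batches.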", "values": [{"binder": "B1", "binding signal": "1.04 R (bound/input frequency ratio)"}, {"binder": "B2", "binding signal": "6.32 R (bound/input frequency ratio)"}, {"binder": "B3", "binding signal": "7.6 R (bound/input frequency ratio)"}, {"binder": "B4", "binding signal": "6.65 R (bound/input frequency ratio)"}, {"binder": "B5", "binding signal": "6.38 R (bound/input frequency ratio)"}, {"binder": "B6", "binding signal": "6.04 R (bound/input frequency ratio)"}, {"binder": "B7", "binding signal": "5.67 R (bound/input frequency ratio)"}, {"binder": "B8", "binding signal": "6.59 R (bound/input frequency ratio)"}, {"binder": "B9", "binding signal": "6.11 R (bound/input frequency ratio)"}, {"binder": "B10", "binding signal": "5.22 R (bound/input frequency ratio)"}, {"binder": "B11", "binding signal": "0.372 R (bound/input frequency ratio)"}, {"binder": "B12", "binding signal": "0.271 R (bound/input frequency ratio)"}, {"binder": "B13", "binding signal": "0.101 R (bound/input frequency ratio)"}]}]}
